Laboratory results as given in PubChem BioAssay AID2665 (Vanderbilt High Throughput Screening Facility, 2010).
The source made the active and inactive calls. How the calls were made is not given here.

The molecules below were run against Muscarinic acetylcholine receptor M1 (Rattus norvegicus) (UniProt P08482) (assay: M5 positive allosteric modulators, analog testing, SAR follow-up, CHO cells, calcium, ACh EC10, single 30 µM (AID 2665;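 further: 100% = response to a maximal acetylcholine concentration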)). Conditions: rat M1 potentiation, CHO calcium; at 30 µM; stronger effect = higher value.
Work on `Cc1ccc2c(c1)C(=O)C(=O)N2Cc1ccccc1Cl` yielded a % ACh max response of 16.8%.
`O=C1C(=O)N(Cc2ccccc2F)c2ccc(Cl)cc21` showed a % ACh max response of 23%.
Molecule `O=C1C(=O)N(Cc2ccc(C(F)(F)F)cc2)c2c(F)cccc21` has a % ACh max response of 60.9%.
Molecule `O=C1C(=O)N(Cc2ccccc2Cl)c2c(Cl)ccc(Cl)c21` has a % ACh max response of 13.1%.
`O=C1C(=O)N(Cc2ccc(F)cc2F)c2ccc(Cl)cc21` was tested, and the % ACh max response was 32.4%.
In the case of `O=C1C(=O)N(Cc2ccc(Br)cc2F)c2ccc(Cl)cc21`, the % ACh max response is reported as 29.9%.
In the case of `O=C1C(=O)N(Cc2ccccc2F)c2ccc(OC(F)(F)F)cc21`, the % ACh max response is reported as 11.3%.
For `Cc1cccc2c1N(Cc1ccccc1F)C(=O)C2=O`, the % ACh max response was 24.9%.
`O=C1C(=O)N(Cc2ccc(C(F)(F)F)cc2)c2ccc(OC(F)(F)F)cc21` gave a % ACh max response of 25.7%.
With `O=C1C(=O)N(Cc2ccc(Br)cc2)c2c(Cl)cccc21` the % ACh max response was 29.9%.
With `O=C1C(=O)N(Cc2ccc(OC(F)(F)F)cc2)c2c(F)cccc21` the % ACh max response was 51.8%.
`O=C1C(=O)N(CCc2ccc(Br)cc2)c2ccccc21` was tested, and the % ACh max response was 52.4%.
Molecule `O=C1C(=O)N(Cc2c(F)cccc2F)c2c(F)cccc21` has a % ACh max response of 33.1%.
With `O=C1C(=O)N(Cc2ccc(Br)cc2F)c2c(Cl)ccc(Cl)c21` the % ACh max response was 9.93%.
For `O=C1C(=O)N(Cc2ccccc2F)c2c(Cl)ccc(Cl)c21`, the % ACh max response was 12.4%.
Molecule `COc1cccc(CN2C(=O)C(=O)c3cc(C)ccc32)c1` has a % ACh max response of 14.5%.
Molecule `O=C1C(=O)N(Cc2ccccc2C(F)(F)F)c2c(Cl)ccc(Cl)c21` has a % ACh max response of 21.1%.
In the case of `O=C1C(=O)N(Cc2c(F)cccc2F)c2c(Cl)ccc(Cl)c21`, the % ACh max response is reported as 16.4%.
Work on `Cc1ccc2c(c1)C(=O)C(=O)N2Cc1ccccc1C` yielded a % ACh max response of 20.2%.
Molecule `COc1ccc(CCN2C(=O)C(=O)c3ccccc32)cc1` has a % ACh max response of 38.6%.
For `O=C1C(=O)N(Cc2ccc(C(F)(F)F)cc2)c2c(Cl)cccc21`, the % ACh max response was 67%.
For `O=C1C(=O)N(Cc2ccc(Br)cc2F)c2c(F)cccc21`, the % ACh max response was 39.2%.
With `O=C1C(=O)N(Cc2c(F)cccc2F)c2c(Cl)cccc21` the % ACh max response was 38.8%.
Molecule `O=C1C(=O)N(Cc2ccc(F)cc2F)c2c(F)cccc21` has a % ACh max response of 64.4%.
`O=C1C(=O)N(Cc2ccc(Br)cc2)c2c(Cl)ccc(Cl)c21` gave a % ACh max response of 12.1%.
`Cc1ccc2c(c1)C(=O)C(=O)N2Cc1ccc(Br)cc1` gave a % ACh max response of 19%.
Work on `O=C1C(=O)N(Cc2ccccc2C(F)(F)F)c2c(Cl)cccc21` yielded a % ACh max response of 31.1%.
`O=C1C(=O)N(Cc2ccccc2C(F)(F)F)c2c(F)cccc21` was tested, and the % ACh max response was 41.3%.
`O=C1C(=O)N(Cc2ccc(F)cc2F)c2c(Cl)ccc(Cl)c21` was tested, and the % ACh max response was 17.2%.
In the case of `O=C1C(=O)N(Cc2ccccc2Cl)c2ccc(Cl)cc21`, the % ACh max response is reported as 21.3%.
With `COc1ccc(CN2C(=O)C(=O)c3cc(OC(F)(F)F)ccc32)cc1` the % ACh max response was 12.7%.
`CCCOc1ccc(-c2ccc(CN3C(=O)C(=O)c4ccccc43)cc2)cc1` showed a % ACh max response of 24.2%.
With `O=C1C(=O)N(Cc2ccc(-c3ccc(Cl)cc3)cc2)c2ccccc21` the % ACh max response was 45.1%.
`COc1ccccc1-c1ccc(CN2C(=O)C(=O)c3ccccc32)cc1` gave a % ACh max response of 47.6%.
`O=C1C(=O)N(Cc2ccc(OC(F)(F)F)cc2)c2ccc(OC(F)(F)F)cc21` gave a % ACh max response of 13.8%.
In the case of `O=C1C(=O)N(Cc2ccc(-c3ccc(Cl)c(Cl)c3)cc2)c2ccccc21`, the % ACh max response is reported as 35.3%.
`O=C1C(=O)N(Cc2ccc(Br)cc2F)c2ccc(OC(F)(F)F)cc21` showed a % ACh max response of 11.6%.

Each molecule was assayed against Muscarinic acetylcholine receptor M5 (Homo sapiens) (UniProt P08912) in the same assay as above. Conditions: CHO hM5 calcium flux, ACh EC10 potentiation; at 30 µM; stronger effect = higher value.
Chain of Muscarinic acetylcholine receptor M5 (Homo sapiens) (P08912 whole entry, looked up): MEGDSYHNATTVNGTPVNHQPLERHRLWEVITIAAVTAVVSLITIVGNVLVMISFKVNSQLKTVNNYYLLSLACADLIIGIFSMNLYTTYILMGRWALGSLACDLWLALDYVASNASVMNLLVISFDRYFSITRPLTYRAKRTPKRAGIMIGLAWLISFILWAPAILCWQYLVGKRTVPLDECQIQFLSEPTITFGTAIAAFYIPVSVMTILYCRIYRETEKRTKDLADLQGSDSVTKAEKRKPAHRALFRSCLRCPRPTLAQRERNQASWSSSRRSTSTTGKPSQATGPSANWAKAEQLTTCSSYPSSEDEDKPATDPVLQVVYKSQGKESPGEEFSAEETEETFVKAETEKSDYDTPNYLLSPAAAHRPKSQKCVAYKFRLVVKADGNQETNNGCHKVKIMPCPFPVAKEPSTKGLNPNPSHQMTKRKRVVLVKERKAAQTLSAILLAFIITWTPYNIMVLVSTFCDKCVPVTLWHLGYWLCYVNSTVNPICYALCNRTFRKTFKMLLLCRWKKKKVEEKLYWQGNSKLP
For `Cc1ccc2c(c1)C(=O)C(=O)N2Cc1ccccc1Cl`, the % ACh max response was 24.3% (inactive).
With `O=C1C(=O)N(Cc2ccccc2F)c2ccc(Cl)cc21` the % ACh max response was 36.3% (inactive).
For `O=C1C(=O)N(Cc2ccc(C(F)(F)F)cc2)c2c(F)cccc21`, the % ACh max response was 71.1% (active).
`O=C1C(=O)N(Cc2ccccc2Cl)c2c(Cl)ccc(Cl)c21` was tested, and the % ACh max response was 18.9% (inactive).
In the case of `O=C1C(=O)N(Cc2ccc(F)cc2F)c2ccc(Cl)cc21`, the % ACh max response is reported as 44.9% (active).
With `O=C1C(=O)N(Cc2ccc(Br)cc2F)c2ccc(Cl)cc21` the % ACh max response was 30.4% (inactive).
In the case of `O=C1C(=O)N(Cc2ccccc2F)c2ccc(OC(F)(F)F)cc21`, the % ACh max response is reported as 51.8% (active).
In the case of `Cc1cccc2c1N(Cc1ccccc1F)C(=O)C2=O`, the % ACh max response is reported as 24.6% (inactive).
With `O=C1C(=O)N(Cc2ccc(C(F)(F)F)cc2)c2ccc(OC(F)(F)F)cc21` the % ACh max response was 67.2% (active).
For `O=C1C(=O)N(Cc2ccc(Br)cc2)c2c(Cl)cccc21`, the % ACh max response was 44.3% (active).
`O=C1C(=O)N(Cc2ccc(OC(F)(F)F)cc2)c2c(F)cccc21` was tested, and the % ACh max response was 57.7% (active).
With `O=C1C(=O)N(CCc2ccc(Br)cc2)c2ccccc21` the % ACh max response was 65% (active).
In the case of `O=C1C(=O)N(Cc2c(F)cccc2F)c2c(F)cccc21`, the % ACh max response is reported as 25.1% (inactive).
For `O=C1C(=O)N(Cc2ccc(Br)cc2F)c2c(Cl)ccc(Cl)c21`, the % ACh max response was 12.4% (inactive).
In the case of `O=C1C(=O)N(Cc2ccccc2F)c2c(Cl)ccc(Cl)c21`, the % ACh max response is reported as 14.7% (inactive).
For `COc1cccc(CN2C(=O)C(=O)c3cc(C)ccc32)c1`, the % ACh max response was 29.6% (inactive).
`O=C1C(=O)N(Cc2ccccc2C(F)(F)F)c2c(Cl)ccc(Cl)c21` was tested, and the % ACh max response was 16% (inactive).
With `O=C1C(=O)N(Cc2c(F)cccc2F)c2c(Cl)ccc(Cl)c21` the % ACh max response was 12.2% (inactive).
With `Cc1ccc2c(c1)C(=O)C(=O)N2Cc1ccccc1C` the % ACh max response was 29.9% (inactive).
`COc1ccc(CCN2C(=O)C(=O)c3ccccc32)cc1` was tested, and the % ACh max response was 51.7% (active).
For `O=C1C(=O)N(Cc2ccc(C(F)(F)F)cc2)c2c(Cl)cccc21`, the % ACh max response was 70.8% (active).
With `O=C1C(=O)N(Cc2ccc(Br)cc2F)c2c(F)cccc21` the % ACh max response was 46.3% (active).
With `O=C1C(=O)N(Cc2c(F)cccc2F)c2c(Cl)cccc21` the % ACh max response was 23.6% (inactive).
With `O=C1C(=O)N(Cc2ccc(F)cc2F)c2c(F)cccc21` the % ACh max response was 68.9% (active).
`O=C1C(=O)N(Cc2ccc(Br)cc2)c2c(Cl)ccc(Cl)c21` was tested, and the % ACh max response was 20.7% (inactive).
With `Cc1ccc2c(c1)C(=O)C(=O)N2Cc1ccc(Br)cc1` the % ACh max response was 24.1% (inactive).
`O=C1C(=O)N(Cc2ccccc2C(F)(F)F)c2c(Cl)cccc21` was tested, and the % ACh max response was 14% (inactive).
With `O=C1C(=O)N(Cc2ccccc2C(F)(F)F)c2c(F)cccc21` the % ACh max response was 30.9% (active).
In the case of `O=C1C(=O)N(Cc2ccc(F)cc2F)c2c(Cl)ccc(Cl)c21`, the % ACh max response is reported as 19.1% (inactive).
`O=C1C(=O)N(Cc2ccccc2Cl)c2ccc(Cl)cc21` was tested, and the % ACh max response was 44.4% (active).
In the case of `COc1ccc(CN2C(=O)C(=O)c3cc(OC(F)(F)F)ccc32)cc1`, the % ACh max response is reported as 60.7% (active).
For `CCCOc1ccc(-c2ccc(CN3C(=O)C(=O)c4ccccc43)cc2)cc1`, the % ACh max response was 48.6% (active).
For `O=C1C(=O)N(Cc2ccc(-c3ccc(Cl)cc3)cc2)c2ccccc21`, the % ACh max response was 6.53% (active).
For `COc1ccccc1-c1ccc(CN2C(=O)C(=O)c3ccccc32)cc1`, the % ACh max response was 58.1% (active).
With `O=C1C(=O)N(Cc2ccc(OC(F)(F)F)cc2)c2ccc(OC(F)(F)F)cc21` the % ACh max response was 58.9% (active).
With `O=C1C(=O)N(Cc2ccc(-c3ccc(Cl)c(Cl)c3)cc2)c2ccccc21` the % ACh max response was 56.3% (active).
With `O=C1C(=O)N(Cc2ccc(Br)cc2F)c2ccc(OC(F)(F)F)cc21` the % ACh max response was 36.4% (inactive).
